According to PubChem BioAssay AID1986 (Sanford-Burnham Center for Chemical Genomics, 2009):
Several values for one entry are separate records, joined by “and”; a condition that tells them apart may be missing. Equal entries are not always repeated. Out of some 290,000 compounds screened, about 890 (0.31%) were called active. Rule as the data show it: active = inhibition mostly above about 52% (no sharp cut-off); inactive = mostly below about 76%. The sample as a whole holds a higher share of actives than the screen did. Some structures have more than one record in an assay (separate samples or runs), and their calls can disagree.

Test: cell-free HIV fusion peptide-binding blockers – biochemical, uHTS, fluorescence dequenching, primary screen (AID 1986)
Settings: 30 min, stronger effect = higher value

| Compound | inhibition (at 20 µM) | inhibition (measured here: repeat confirmation average inhibition, at 18.6 µM) [%] |
| --- | --- | --- |
| C/C(=N\NC(=O)CN(c1ccc(Oc2ccccc2)cc1)S(C)(=O)=O)C(C)(C)C | -0.5% (inactive) |  |
| N#C/C=C(/N)N1CCN(c2ccc(Cl)c(Cl)c2)CC1 | -2.3% (inactive) |  |
| COc1ccc2nc(N3CCCCC3)c(/C=C3\SC(=S)NC3=O)cc2c1 | 53.6% (active) |  |
| O=Cc1ccc(-c2nc3ccccc3s2)o1 | 1.2% (inactive) |  |
| Cc1ccc(/C=C2\SC(=S)N(C(Cc3ccccc3)C(=O)O)C2=O)cc1 (centres undefined) | 53.9% (active) |  |
| Cc1csc(NC(=O)/C=C/c2ccc(C)o2)n1 | 8.7% (inactive) |  |
| CC(=O)CC(c1ccc([N+](=O)[O-])cc1)c1c(O)c2ccccc2oc1=O (centres undefined) | 3.8% (inactive) |  |
| CCN(CC)c1ccc(/C=C2/SC(=O)N(C(C)C)C2=O)o1 | 2.5% (inactive) |  |
| CCOc1cccc(C2/C(=C(/O)c3ccc4c(c3)CC(C)O4)C(=O)C(=O)N2CCCn2ccnc2)c1 (centres undefined) | -2.5% (inactive) |  |
| Cc1ccc(S(=O)(=O)/N=C2/NC(=O)/C(=C/c3ccncc3)S2)cc1 | 0.8% (inactive) |  |
| O=S(=O)(c1ccccc1)N1CCC(Oc2ccc(-n3cnnn3)cc2)CC1 | 0.5% (inactive) |  |
| Cc1nc2c(C(=O)NCCc3ccccc3)c[nH]n2c(=O)c1Cl | 5.3% (inactive) |  |
| O=C(O)CCCCC1SCC2NC(=O)NC21 (centres undefined) | 0.9% (inactive) and -0.7% (inactive) |  |
| Cc1ccc(NC(=O)CSCc2cc(=O)n3cc(C)sc3n2)c(C)c1 | 0% (inactive) |  |
| Cc1cnc(CN(C)C(=O)c2ccc3oc(Cc4ccc(Cl)cc4)nc3c2)[nH]1 | 0.2% (inactive) |  |
| O=C(COc1ncnc2ccccc12)Nc1cccc([N+](=O)[O-])c1 | 0.9% (inactive) |  |
| COc1cccc2c(=O)c(C(=O)O)c[nH]c12 | 2% (inactive) |  |
| CCOC(=O)C1Nc2ccc(Br)cc2C2C=CCC12 (centres undefined) | 34.6% (inactive) |  |
| CNC(=S)N1CCN(S(=O)(=O)c2ccc3ccccc3c2)CC1 | -0.9% (inactive) |  |
| CC(C)c1ccc(S(=O)(=O)/N=C2\C=C(NS(=O)(=O)c3ccccc3)C(=O)c3ccccc32)cc1 | 74.7% (active) |  |
| CC(C)C(=O)Nc1ccc([N+](=O)[O-])cc1Br | 1.2% (inactive) |  |
| Cc1ccc2c(nc3s/c(=C/c4cccs4)c(=O)n32)c1C | -1.1% (inactive) |  |
| COc1ccccc1NC(=O)CCCc1nc(-c2ccc(OC)c(OC)c2)no1 | -1% (inactive) |  |
| CC(C)N1C(=O)S/C(=C\c2ccc(-c3ccc(Cl)c(C(=O)O)c3)o2)C1=O | 24.7% (inactive) |  |

| Compound | inhibition (at 20 µM) | inhibition (measured here: repeat confirmation average inhibition, at 18.6 µM) [%] |
| --- | --- | --- |
| COC(=O)c1ccc2c(c1)C(C)(C)C(/C=C/c1ccc(OC)c(OC)c1OC)=[N+]2C | 10.3% (inactive) |  |
| Cc1ccc(CSc2nnc(SCC(=O)N/N=C/C=C/c3ccco3)s2)cc1 | 46.7% (inactive) |  |
| NC1=NC(=O)/C(=C\c2cc([N+](=O)[O-])ccc2Cl)S1 | -3.5% (inactive) |  |
| Cc1ccc(NC(=O)COC(=O)c2ccccc2-c2nc3ccccc3s2)c(C)c1 | 1.4% (inactive) |  |
| CCOC(=O)c1c(NC(=O)N/N=C/c2ccc(O)c(OC)c2)sc(C(C)=O)c1C | -2.2% (inactive) |  |
| COc1ccc(NC(=O)/C(C#N)=C/C=C/c2ccco2)cc1 | 80.7% (active) |  |
| O=C(O)C(Cc1ccccc1)N1C(=O)/C(=C/c2cccs2)SC1=S (centres undefined) | 17.7% (inactive) |  |
| FC(F)(F)c1nc2cc3nc4ccccc4[nH]c3cc2n1 | 3.4% (inactive) |  |
| COc1cccc(NC(=O)CCc2nnc3ccc(NCc4ccco4)nn23)c1 | 1.7% (inactive) |  |
| O=C(Cc1cccs1)N/N=C/C=C/c1ccco1 | 31.2% (inactive) |  |
| Cc1cc(C)n2nc(C(=O)N/N=C/c3ccco3)nc2n1 | -0.3% (inactive) |  |
| CCOC1OC2C(CO)OC(n3cnc4c(N)ncnc43)C2O1 (centres undefined) | 1.6% (inactive) |  |
| Cc1ccc(NC(=O)CN2C(=O)S/C(=C/c3ccc(-c4cccc(C(=O)O)c4)o3)C2=O)cc1 | 79.5% (active) |  |
| COc1cc(/C=C2/C(=O)NN(c3ccccc3)C2=O)cc(Br)c1O | 34.5% (inactive) |  |
| CC(Oc1ccccc1)C(=O)Nc1oc(-c2ccco2)c(-c2ccco2)c1C#N (centres undefined) | 76.1% (active) |  |
| Cc1ccccc1-n1ncc2c1CC(C)(C)CC2NC(=O)c1cn[nH]c1C (centres undefined) | -0.7% (inactive) |  |
| O=c1[nH]nc(SCc2ccccc2Cl)n1-c1ccc2c(c1)OCCO2 | -1.4% (inactive) |  |
| COC(=O)c1cc(S(=O)(=O)NCCc2ccc(Cl)cc2)c[nH]1 | 1.3% (inactive) |  |
| COc1ccccc1/C=C/C=C1\Oc2c(ccc(O)c2CN2CCN(CCO)CC2)C1=O | 122% (active) |  |
| CC(C)(C)c1ccc(NC(=S)NCCc2ccccn2)cc1 | -0.5% (inactive) |  |
| CC(=O)c1cc(NC(=O)c2cccc(C(F)(F)F)c2)c(=O)oc1C | 0.8% (inactive) |  |
| COc1cc(/C=C2\C(=N)N3N=CSC3=NC2=O)ccc1OS(=O)(=O)c1ccccc1 | 10% (inactive) |  |
| CCCCCCCCCCCCCCCCn1cc[n+](C)c1 | 137% (inactive) and 70.3% (active) |  |
| CCOC(=O)C(=Cc1ccc(-c2ccsc2C(=O)OC)o1)C(=O)OCC | 2.2% (inactive) |  |

| Compound | inhibition (at 20 µM) | inhibition (measured here: repeat confirmation average inhibition, at 18.6 µM) [%] |
| --- | --- | --- |
| N#C/C(=C\c1ccc(-c2ccc([N+](=O)[O-])cc2)o1)C(=O)Nc1nc(-c2cccs2)cs1 | -1.7% (inactive) |  |
| C[C@H]1c2cccc(O)c2C(O)=C2C(=O)[C@]3(O)C(O)=C(C(N)=O)C(=O)[C@@H](N(C)C)[C@@H]3[C@@H](O)[C@@H]21 | 16% (inactive) |  |
| CCOC(=O)c1c(-c2ccccc2)csc1NC(=O)/C(C#N)=C/c1ccc(OC)c(OC)c1 | 24.6% (inactive) |  |
| Cc1cccc(C)c1OCc1cc(C(=O)NCc2ccc(Cl)s2)no1 | 0.7% (inactive) |  |
| COc1ccc(NC(=S)N(Cc2cccnc2)Cc2ccco2)cc1 | -0.6% (inactive) |  |
| O=C1C=C(Nc2ccc(Cl)cc2)C(=O)N1c1ccc(Cl)cc1 | 54.8% (active) |  |
| COc1ccc(C(=O)NC2CCCCCC2)cc1OC1CCN(C(C)=O)CC1 | 0% (inactive) |  |
| Cc1cc(C)cc(NC(=O)c2cccn2-c2ncc(C(F)(F)F)cc2Cl)c1 | 2.6% (inactive) |  |
| CCOC(=O)C1CCN(C(=O)c2cc3cc4ccc(OC)cc4nc3o2)CC1 | -0.9% (inactive) |  |
| CCN(CC)c1ccc(/C=C/c2nc3ccccc3s2)cc1 | 53% (active) |  |
| CC1=CC(=O)c2ccccc2C1=O | -2.1% (inactive) |  |
| CCOC(=O)C1=C(O)/C(=C/c2cc(OC)c(OC)c(OC)c2)SC1=Nc1ccc(OC)cc1 | -0.4% (inactive) |  |
| O=C(O)CCCCCN1C(=O)/C(=C/c2ccncc2)SC1=S | 9.2% (inactive) |  |
| O=C(CN1C(=O)NC2(CCCCCCC2)C1=O)N1CCN(C(=O)c2ccco2)CC1 | 1.6% (inactive) |  |
| Cc1ccc(/C=C(\CCC(=O)O)c2nc3ccccc3s2)cc1[N+](=O)[O-] | 27.3% (inactive) |  |
| O=C(Cn1cnc2c(nnn2-c2ccccc2)c1=O)NCCc1ccccc1 | 1.1% (inactive) |  |
| CCN1CC=C2C(C#N)=C(N)C(C#N)(C#N)C(c3cc(Cl)ccc3Cl)C2C1 (centres undefined) | 2.6% (inactive) |  |
| CN(C)CCCNS(=O)(=O)c1ccc(N2CCC(c3ccc(Cl)cc3)=N2)cc1 | -4.9% (inactive) |  |
| COc1ccc(S(=O)(=O)/N=C2/NC(=O)/C(=C\c3cc(OC)c(OC)cc3[N+](=O)[O-])S2)cc1 | 27.4% (inactive) |  |
| O=C(OCCN1C(=O)c2cccc3c(N4CCOCC4)ccc(c23)C1=O)c1ccccc1Cl | 151% (inactive) |  |
| O=c1[nH]c2c(cc1CNCCN1CCOCC1)c(-c1cccc(F)c1)nn2-c1ccccc1 | -1.4% (inactive) |  |
| Cc1oc2cc([N+](=O)[O-])c(O)c([N+](=O)[O-])c2c1C(=O)c1ccc(Cl)cc1 | 19.8% (inactive) |  |
| CC(C)(C)C(=O)/C=c1\s/c(=C\c2ccc(-c3ccc([N+](=O)[O-])cc3)o2)c(=O)n1CC(=O)NC(N)=O | 76.8% (active) |  |
| COc1ccc(/C=C2\SC(=S)N(C(Cc3ccccc3)C(=O)O)C2=O)cc1 (centres undefined) | 38.4% (inactive) |  |

| Compound | inhibition (at 20 µM) | inhibition (measured here: repeat confirmation average inhibition, at 18.6 µM) [%] |
| --- | --- | --- |
| NC(=O)C[n+]1cccc2ccccc21 | 1.3% (inactive) |  |
| O=C(O)/C=C/C(=O)N(CC1CCCO1)C1CC(=O)N(c2c(Cl)cccc2Cl)C1=O (centres undefined) | 7.8% (inactive) |  |
| CCCN1C(=O)/C(=C/c2ccc(N3CCCC3)c(C)c2)NC1=S | 125% (inactive) |  |
| Nc1nc2ccccc2[nH]1 | -0.4% (inactive) |  |
| CSc1nc(-c2ccc(C)cc2)[nH]c1S(=O)(=O)c1ccccc1 | -0.2% (inactive) |  |
| CCOC(=O)c1c(CC(C)C)csc1/N=C/C1=C(O)CCCC1=O | 21.5% (inactive) |  |
| CC(/C=C1\SC(=S)N(CCCC(=O)Nc2ccc(C(=O)O)c(O)c2)C1=O)=C\c1ccccc1 | 56.9% (active) |  |
| COc1ccc(N=C2S/C(=C\c3ccc(N4CCOCC4)o3)C(=O)N2CCc2c[nH]c3ccccc23)cc1 | 14.3% (inactive) |  |
| COc1ccccc1CC(NC(C)=O)C(=O)NC1CCN(C(=O)Nc2cccc(F)c2)CC1 (centres undefined) | -1.2% (inactive) |  |
| COc1ccc(C(=O)N2C(=S)NC(=O)/C2=C\c2ccc(C)cc2)cc1 | 43.1% (inactive) |  |
| COc1cc(/C=C(/C#N)c2nc(-c3cc4ccccc4oc3=O)cs2)cc([N+](=O)[O-])c1O | 66.8% (active) |  |
| Oc1c(Br)cc(/C=N/n2c(-c3ccccc3)n[nH]c2=S)c(Br)c1O | 63.4% (active) |  |
| C[n+]1cc(C(=O)N2CCCCC2)ccc1/C=C/c1c[nH]c2ccccc12 | 148% (inactive) |  |
| O=C(COC(=O)c1ccc2c(c1)C(=O)N(Cc1ccco1)C2=O)NCC(F)(F)F | 1.5% (inactive) |  |
| CCNc1nc(-c2cc(C)n(Cc3ccco3)c2C)cs1 | 59.6% (inactive) | 0.3 |
| CCn1c(=O)c2c(nc3n2CCCN3CCc2ccc(OC)c(OC)c2)n(C)c1=O | -0.3% (inactive) |  |
| Cc1cc(-c2csc(NC(=O)c3ccc(=O)[nH]c3)n2)c(C)n1Cc1ccco1 | 61% (active) |  |
| O=C(c1ccc(Cl)cc1)c1c[nH]c(C(=O)NNc2ccccc2)c1 | -4.1% (inactive) |  |
| CC(C)CC(C(=O)Nc1oc(-c2ccco2)c(-c2ccco2)c1C#N)N1C(=O)c2ccccc2C1=O (centres undefined) | -0.7% (inactive) |  |
| O=C(O)c1ccc(Cl)c2c1C1C=CCC1C(c1ccccn1)N2 (centres undefined) | -3.1% (inactive) |  |
| COc1ccc(CN2C(=O)Cc3c2nc(N)c2c(N)nc(N4CCCCC4)c(C#N)c32)cc1 | 23.9% (inactive) |  |
